# From PubChem BioAssay (NCI)
# Where “and” joins values, the source holds several entries; their conditions need not be identical. Equal values may be shown once. About 79,000 compounds went through this panel and 15% of them were active in at least one assay; those are over-represented in the sample as a whole. More than one record can exist for a structure, and the calls need not agree. Calls of active or inactive are those of the source. Rule as the data show it: active = growth inhibition above about 70%; inactive = the rest.
# Tests used:
# [1] = NCI Yeast Anticancer Drug Screen. Data for the sgs1 mgt1 strain (AID 161);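 also: 0% = growth of cultures given vehicle only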; conditions: S. cerevisiae sgs1 mgt1 strain, stronger effect = higher value
# In short: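 Percent growth inhibition was derived by comparing compound-exposed mutant yeast with vehicle-exposed cultures. The strain carries alterations in DNA damage repair.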
# [2] = NCI Yeast Anticancer Drug Screen. Data for the CLN2oe strain (AID 163);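 also: 0% = growth of vehicle-only control cultures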; conditions: S. cerevisiae CLN2oe strain, stronger effect = higher value
# In short: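 Whole-cell yeast growth assay. A strain engineered for altered cell-cycle control received compound, and inhibition relative to vehicle-treated cultures was recorded.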
# [3] = NCI Yeast Anticancer Drug Screen. Data for the cln2 rad14 strain (AID 165);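 also: 0% = growth equal to vehicle treated cultures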; conditions: S. cerevisiae cln2 rad14 strain, stronger effect = higher value
# In short: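 Yeast strain cln2 rad14, bearing defects in cell cycle control and DNA repair, serves as the test system; values reflect growth inhibition compared with vehicle.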
# [4] = NCI Yeast Anticancer Drug Screen. Data for the bub3 strain (AID 167); conditions: S. cerevisiae bub3 mutant strain, stronger effect = higher value
# In short: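 Steps: expose the mutant yeast strain to compound; grow alongside vehicle-treated cultures; measure growth; express inhibition against the vehicle cultures.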
# [5] = NCI Yeast Anticancer Drug Screen. Data for the wt2 strain (AID 169);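 also: 0% = growth of vehicle-treated yeast cultures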; conditions: S. cerevisiae wt2 strain growth inhibition, stronger effect = higher value
# In short: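 Treated yeast vs. vehicle-treated yeast: growth inhibition determined.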
# [6] = NCI Yeast Anticancer Drug Screen. Data for the mlh1 strain (AID 171);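 also: 0% = growth of vehicle-treated control cultures of the same strain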; conditions: S. cerevisiae mlh1 strain growth inhibition, stronger effect = higher value
# In short: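 A yeast strain with a defined genetic lesion serves as the test organism. Cultures receive compound or vehicle, and growth is measured.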
# [7] = NCI Yeast Anticancer Drug Screen. Data for the sgs1 strain (AID 173);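 also: 0% = growth of vehicle-only control cultures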; conditions: S. cerevisiae sgs1 mutant, stronger effect = higher value
# In short: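 A genetically defined yeast mutant is incubated with the test compound, and its growth is compared to that of the same strain given vehicle.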
# [8] = NCI Yeast Anticancer Drug Screen. Data for the mlh1 rad18 strain (AID 175); conditions: S. cerevisiae mlh1 rad18 strain growth inhibition, stronger effect = higher value
# In short: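 Steps: expose repair-defective yeast to compound; measure growth; express inhibition against vehicle-treated controls.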
# [9] = NCI Yeast Anticancer Drug Screen. Data for the rad18 strain (AID 177); conditions: S. cerevisiae rad18 mutant growth inhibition, stronger effect = higher value
# In short: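 Measured value is growth inhibition of a yeast strain bearing a DNA repair alteration, referenced to vehicle-treated cells.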
# [10] = at 5.0 µM (retest, dose inferred, filed as 0.5)
# [11] = at 50.0 µM (retest, dose inferred, filed as 5.0)
structure (smiles),measurement,setting,value
c1ccc2[nH]c(-c3cscn3)nc2c1,growth inhibition,[1]; [10],-3% (inactive)
same,growth inhibition,[1]; [11],13% (inactive)
same,growth inhibition,[1]; at 50.0 µM,-4% (inactive) and -3% (inactive)
same,growth inhibition,[2]; at 1.2 µM,-7% (inactive)
same,growth inhibition,[2]; at 3.7 µM,-3% (inactive)
same,growth inhibition,[2]; at 11.0 µM,-7% (inactive)
same,growth inhibition,[2]; at 33.0 µM,-11% (inactive)
same,growth inhibition,[2]; at 100.0 µM,-19% (inactive)
same,growth inhibition,[3]; [10],-25% (inactive)
same,growth inhibition,[3]; [11],-24% (inactive)
same,growth inhibition,[3]; at 50.0 µM,-19.7% (inactive) and 32.1% (inactive)
same,growth inhibition,[4]; at 1.2 µM,6% (inactive)
same,growth inhibition,[4]; at 3.7 µM,8% (inactive)
same,growth inhibition,[4]; [10],5% (inactive)
same,growth inhibition,[4]; at 11.0 µM,12% (inactive)
same,growth inhibition,[4]; at 33.0 µM,36% (inactive)
same,growth inhibition,[4]; [11],56% (inactive)
same,growth inhibition,[4]; at 50.0 µM,33.4% (inactive) and 84.8% (active)
same,growth inhibition,[4]; at 100.0 µM,70% (active)
same,growth inhibition,[5]; at 1.2 µM,-3% (inactive)
same,growth inhibition,[5]; at 3.7 µM,-3% (inactive)
same,growth inhibition,[5]; at 11.0 µM,-6% (inactive)
same,growth inhibition,[5]; at 33.0 µM,-5% (inactive)
same,growth inhibition,[5]; at 100.0 µM,0% (inactive)
same,growth inhibition,[6]; at 1.2 µM,-2% (inactive)
same,growth inhibition,[6]; at 3.7 µM,-2% (inactive)
same,growth inhibition,[6]; at 11.0 µM,-7% (inactive)
same,growth inhibition,[6]; at 33.0 µM,-3% (inactive)
same,growth inhibition,[6]; at 100.0 µM,11% (inactive)
same,growth inhibition,[7]; at 1.2 µM,-1% (inactive)
same,growth inhibition,[7]; at 3.7 µM,-3% (inactive)
same,growth inhibition,[7]; at 11.0 µM,-1% (inactive)
same,growth inhibition,[7]; at 33.0 µM,-3% (inactive)
same,growth inhibition,[7]; at 100.0 µM,-2% (inactive)
same,growth inhibition,[8]; [10],14% (inactive)
same,growth inhibition,[8]; [11],1% (inactive)
same,growth inhibition,[8]; at 50.0 µM,-37% (inactive) and 39.7% (inactive)
same,growth inhibition,[9]; at 1.2 µM,-1% (inactive)
same,growth inhibition,[9]; at 3.7 µM,-3% (inactive)
same,growth inhibition,[9]; at 11.0 µM,-2% (inactive)
same,growth inhibition,[9]; at 33.0 µM,3% (inactive)
same,growth inhibition,[9]; at 100.0 µM,18% (inactive)
